Our source for the growth values is PubChem BioAssay (NCI).

This is part of a sample that, as a whole, favours compounds with a hit. Of some 83,000 tested, about 20% had one in any assay.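 Values shown are percent growth following 48 h exposure of cells in 96-well plates to a single concentration of compound; below 10 was considered active.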 Calls of active or inactive are those of the source.

For this assay, the system named is HL-60(TB) leukemia. In words: NCI-60 one-dose screen, 48 h (100 = growth as untreated, 0 = no growth, -100 = all killed). As to conditions: 10 µM unless noted.
As for `COc1ccc(/C=C/c2c(C(=O)/C=C/c3cccs3)c(C)nc3ccccc23)cc1`, the growth was 69.6% (inactive). The same measure for `Cc1nc(-c2ccccc2)sc1CC#N`: 93.9% (inactive). Next, `CN(C)c1ccc(C(=C2C=CC(=[N+](C)C)C=C2)c2ccc(N(C)C)cc2)cc1` (tested in a mixture with another compound): -51.3% (active); `O=C(N/N=C/c1ccc2c(c1)OCO2)c1cnn2c1NC(c1ccccc1)C2` (stereo not given): 56.3% (inactive); `COc1ccccc1/C=N\N/C(N)=N\N=C\c1ccccc1OC`: -25.9% (active). With `CC(C)[N+](C)(CCOC(COc1ccccc1)COc1ccccc1)C(C)C`, the growth was 30.7% (inactive).

Turning to `Cc1cccc(C[C@H](NC(=O)Nc2ccc(Cl)cc2F)C(=O)N[C@@H]2C(=O)N3C[C@H](OC(=O)CCN(C)C)C[C@H]3C(=O)N3CCCC[C@H]3C(=O)N[C@@H](C)C(=O)N3C[C@H](C)C[C@H]3C(=O)O[C@H]2C)c1`, the growth was 16.3% (inactive). Regarding `CC12CCC3C(CCC4CC(=O)/C(=C\O)CC43C)C1CCC(=O)O2` (stereo not given), the growth is 111% (inactive). `Brc1ccc(/C=C(/C2=NCCN2)n2ccc3ccccc32)cc1`: the growth was 26.2% (inactive). `COc1ccc(OC)c(/C=C/c2nnc(Nc3ccccc3)o2)c1`: the growth is 75.7% (inactive). Next, `c1cc2c(ccc3[nH]c(-c4ccc5[nH]ncc5c4)c4c(c32)CCCC4)n1`: 9.65% (active); `Nc1ccc(-n2c(=O)oc3ccc(Cl)cc3c2=O)c(Cl)c1`: -42.8% (active). Next, `COc1ccccc1/C=C/C(=O)CCC(=O)O`: 88.3% (inactive); `COc1ccc2nc(NC(=O)c3cccnc3Nc3cc(OC)c(OC)c(OC)c3)sc2c1`: 51.8% (inactive); `O=C(O)c1c([N+](=O)[O-])cnc2ccccc12`: 92.4% (inactive).

For the molecule `CC[C@@H](C)OC(=O)c1nn(C(C)=O)c2ccccc12`, the growth was 120% (inactive). Turning to `c1ccc(-c2oc(-c3ccccc3)c(CN3CCCCC3)c2CN2CCCCC2)cc1`, the growth was 27% (inactive).

As to `c1ccc(CN2C(c3ccccc3)=Nc3ccccc3C2c2c[nH]c3ccccc23)cc1` (stereo not given), the growth was 19.6% (inactive). In the case of `CCNc1nc(-c2ccc(F)cc2)c(C#N)c(=O)n1C`, the growth is 85.8% (inactive). For the molecule `C=C1C(=O)O[C@H]2[C@H]1CC/C(CNC(=O)c1cc3cc(OC)ccc3[nH]1)=C\CC[C@@]1(C)O[C@@H]21`, the growth was -21.3% (active). Next, `FC1(F)CCN(Cc2c[nH]c3cc(Cl)ccc23)C[C@H]1CCc1ccccc1`: 62.1% (inactive); `COC(=O)c1nc(-c2ccc(C)cc2)oc1N1CCOCC1`: 93.7% (inactive). Next, `C(=C1c2ccccc2-c2ccccc21)c1ccccn1`: 52.3% (inactive); `Cn1c2ccccc2c2ccccc21`: 95.9% (inactive); `O=C(O)CCCCSCCCCC(=O)O`: 97.8% (inactive). `O=C(Cn1c2ccccc2c2ccncc21)N/N=C/c1cc(O)c(O)c(O)c1`: the growth was 85.1% (inactive).

Turning to `O=C(CCCCCCC(=O)Nc1ccccc1)NO`, the growth is -0.31% (active).

On to `CCOc1ccc(/C=C(\C#N)c2cc3ccccc3[nH]2)cc1`, for which the growth was 43.7% (inactive). The same measure for `C=C1/C(=C\C=C2/CCC[C@]3(C)[C@@H]([C@H](C)CCCC(C)(C)O)CC[C@@H]23)C[C@@H](OC(=O)CBr)C[C@@H]1O`: -59.4% (active). Next, `Cc1nc2ccccc2c(/C=C/c2ccccc2)c1C(=O)/C=C/c1ccc(C(F)(F)F)cc1`: -26.9% (active); `Clc1cc(Cl)c(OCCCCCCN2CCNCC2)c(Cl)c1`: -34.3% (active). For `CCS(=O)(=O)OCCCl`, the growth is 86.7% (inactive). Next, `Fc1ccc(NC(=S)c2ccccc2)cc1`: 102% (inactive); `Cc1[nH]c2ccccc2c1/C=N/Nc1ncnc2sc3c(c12)CCN(CC(=O)OC(C)(C)C)C3`: 12.5% (inactive).

Regarding `CCN(CC)CCn1c2ccc(O)cc2c2sc3cc(O)ccc3c(=O)c21`, the growth was 38% (inactive). Next, `CCc1ccc(Cc2cnc(NC(=O)c3cc(C)oc3C)s2)cc1`: -21.3% (active); `O=C1Nc2ccc(Cl)cc2/C1=N/N=C(c1ccccc1)c1ccccc1`: 91.4% (inactive). As to `N=C(N)c1ccc(-c2ccc(-c3cncc4ccccc34)s2)s1`, the growth is 13.6% (inactive). Turning to `CC1(C)C(=O)/C(=C\c2ccccn2)C[C@]2(C)[C@H]3CC[C@@H]4[C@@H](C(=O)/C=C/c5ccccn5)CC[C@@]4(C)[C@]3(C)CC[C@@H]12`, the growth was -14.4% (active).

As for `C(=N\Nc1ncc(-c2cc3cc4c(cc3o2)OCO4)s1)/c1c[nH]c2ccccc12`, the growth was 2.27% (active).
